In PubChem BioAssay (EPA / NIEHS) one finds outcome and AC50 data, which are given here for three molecules.

The structures appear in SMILES notation. Calls of active or inactive are those of the source. How the source made its calls: active means hit-call score of the fitted dose curve at least 0.9, where 1 is the maximum; inactive means score below 0.9.

Test [1] addresses Transcription factor E2F1 (Homo sapiens) (UniProt Q01094). The test is described as follows: ATG_E2F_CIS: Attagene CIS-FACTORIAL HepG2 Assay for human E2F Transcription Factor 1 (AID 2282935). To be noted: HepG2 Attagene cis-reporter, E2F reporter RNA transcripts; actives raise or lower the signal. Put shortly:
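Multiplexed cis-reporter assay: HepG2, transient transfection, 24 h dosing, mRNA quantitation by labeled RT-PCR and CE.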

The nature of test [2]: ATG_E_Box_CIS: Attagene CIS-FACTORIAL HepG2 Assay for human Enhancer Box (E-box) (AID 2282936). To be noted: HepG2 E-box cis-reporter transcription, actives raise or lower the signal. Put shortly: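 Multiplexed CIS reporter system in transiently transfected HepG2 cells measures native transcription factor activity. Reporter RNA after 24 h exposure is profiled by RT-PCR-capillary electrophoresis.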

Test [3] is described as follows: ATG_M_61_CIS: Attagene CIS-FACTORIAL HepG2 Assay for M61 Transcription Factor (Internal Marker) (AID 2282937). To be noted: HepG2 Attagene CIS-FACTORIAL M61 internal marker reporter; actives raise or lower the signal. Put shortly: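 Readout is reporter mRNA by RT-PCR, fluorescent primer extension and capillary electrophoresis, with gain or loss fitted relative to DMSO. Transfected HepG2 cells carrying endogenous-TF-driven cis reporters were exposed to chemicals for 24 hours.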

Test [4] can be described thus: ATG_EGR_CIS: Attagene CIS-FACTORIAL HepG2 Assay for human Early Growth Response 1 (EGR1) (AID 2282938). To be noted: HepG2 Attagene CIS-FACTORIAL EGR reporter mRNA; actives raise or lower the signal. Put shortly: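 After 24 h compound exposure, RNA from reporter-transfected HepG2 cells was reverse-transcribed, PCR-amplified, fluorescently labelled and resolved by capillary electrophoresis. EGR1 reporter transcript changes, up or down, were fitted against DMSO, reflecting endogenous transcription-factor activity.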

Test [5] is described as follows: ATG_M_19_CIS: Attagene CIS-FACTORIAL HepG2 Assay for M19 Transcription Factor (Internal Marker) (AID 2282939). To be noted: HepG2 Attagene CIS-FACTORIAL M19 internal marker reporter; actives raise or lower the signal. Put shortly: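 Readout: fluorescent reporter-transcript fragments by capillary electrophoresis after RT-PCR. Human HepG2 liver cells carried transfected MRTU constructs reporting endogenous transcription-factor activity; exposure 24 h. Gain or loss of signal fitted relative to DMSO.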

Test [6] can be described thus: ATG_ERE_CIS: Attagene CIS-FACTORIAL HepG2 Assay for Estrogen Response Element (ERE) (AID 2282940). To be noted: HepG2 ERE cis-reporter, Attagene RNA transcript; actives raise or lower the signal. Put shortly: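 Readout: reporter mRNA induction by RT-PCR, FAM-labelled primer extension, HpaI digestion and capillary electrophoresis, 24 h after dosing transfected HepG2 cells. Endogenous transcription factors act on cis-element-regulated reporters. Gain or loss fitted against DMSO.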

Test [7] can be described thus: ATG_Ets_CIS: Attagene CIS-FACTORIAL HepG2 Assay for human Erythroblast Transformation Specific (ETS) (AID 2282941). To be noted: HepG2 ETS cis-reporter transcription, actives raise or lower the signal. Put shortly: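 HepG2 cells transiently transfected with cis-promoter reporter transcription units were dosed for 24 h; reporter mRNA was measured by RT-PCR, 6-FAM primer extension, HpaI digestion and capillary electrophoresis, with bidirectional fitting against DMSO baseline.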

The target in test [8] is Hepatocyte nuclear factor 3-beta (Homo sapiens) (UniProt Q9Y261). The test is described as follows: ATG_FoxA2_CIS: Attagene CIS-FACTORIAL HepG2 Assay for human Forkhead box A2 (FOXA2) (AID 2282942). To be noted: HepG2 cis-reporter transcription factor activity, 24 h; actives raise or lower the signal. Put shortly:
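Endogenous transcription factor activity is captured via cis-element-driven reporter transcripts in transfected HepG2. Total RNA taken at 24 h post-dosing; labelled RT-PCR products resolved by capillary electrophoresis. Gain or loss fitted versus DMSO.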

Test [9] in a line: ATG_FoxO_CIS: Attagene CIS-FACTORIAL HepG2 Assay for human Forkhead box O (FoxO) (AID 2282943). To be noted: HepG2 Attagene cis-reporter, FoxO element, mRNA; actives raise or lower the signal. Put shortly:
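Values reflect reporter mRNA induction or loss in HepG2 cells 24 h post-dosing, fitted bidirectionally with DMSO as negative control and baseline. Detection used RT-PCR and fluorescence capillary electrophoresis.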

The nature of test [10]: ATG_GATA_CIS: Attagene CIS-FACTORIAL HepG2 Assay for human GATA Binding Protein (AID 2282944). To be noted: HepG2 GATA cis-element reporter, Attagene multiplex mRNA; actives raise or lower the signal. Put shortly: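 Read-out: fluorescent reporter mRNA fragments resolved by capillary electrophoresis after RT-PCR. Human liver HepG2 cells carried transiently transfected cis-regulated reporter constructs; chemicals incubated 24 h; gain or loss of signal fitted relative to DMSO.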

Test [11] is described as follows: ATG_GLI_CIS: Attagene CIS-FACTORIAL HepG2 Assay for human Zinc Finger Protein GLI1 (AID 2282945). To be noted: HepG2, Attagene cis-factorial reporter mRNA, GLI element; actives raise or lower the signal. Put shortly: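 HepG2 cells transiently transfected with cis-promoter multiplexed reporter units report endogenous transcription factor activity. After 24 h chemical exposure, reporter mRNA was quantified by RT-PCR, 6-FAM labelling, HpaI digestion and capillary electrophoresis, with bidirectional fitting against DMSO.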

Test [12] has as its target Bile acid receptor (Homo sapiens) (UniProt Q96RI1). The test is described as follows: ATG_IR1_CIS: Attagene CIS-FACTORIAL HepG2 Assay for human Nuclear Receptor Subfamily 1 Group H Member 4 (NR1H4), IR1 submotif (AID 2282946). To be noted: IR1 reporter transcription, actives raise or lower the signal. Put shortly: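 Transient MRTU transfection, HepG2; 24 h dosing; RNA → RT-PCR → 6-FAM primer extension → HpaI digest → capillary electrophoresis fluorescence. Gain/loss of signal fitted relative to DMSO.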

Test [13] is described as follows: ATG_GRE_CIS: Attagene CIS-FACTORIAL HepG2 Assay for human Glucocorticoid Response Elements (GRE) (AID 2282947). To be noted: HepG2 GRE cis-reporter, Attagene multiplex mRNA; actives raise or lower the signal. Put shortly: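 Following 24 h chemical exposure of transiently transfected HepG2 cells, total RNA was reverse-transcribed and reporter cDNA amplified, fluorescently labelled and sized by capillary electrophoresis. Signal gain or loss was fitted relative to DMSO vehicle.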

Test [14] can be described thus: ATG_ISRE_CIS: Attagene CIS-FACTORIAL HepG2 Assay for human Interferon Regulatory Factor 1 (IRF1) binding to an Interferon-Stimulated Response Element (ISRE) (AID 2282948). To be noted: HepG2 ISRE cis-reporter (Attagene), mRNA transcription readout; actives raise or lower the signal. Put shortly: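 HepG2 cells transiently transfected with multiplexed cis-promoter reporter units; after 24 h compound exposure, reporter mRNA quantified by RT-PCR, FAM labelling, HpaI digestion and capillary electrophoresis. Bidirectional fit versus DMSO baseline.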

Test [15] is described as follows: ATG_M_32_CIS: Attagene CIS-FACTORIAL HepG2 Assay for M32 Transcription Factor (Internal Marker) (AID 2282949).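 Further: background control marker of the multiplexed CIS panel rather than a real target.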 To be noted: HepG2 Attagene cis-factorial M32 reporter, mRNA; actives raise or lower the signal. Put shortly:
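Fluorescent capillary electrophoresis peaks of HpaI-digested, FAM-labelled RT-PCR reporter products give the signal. Source: transiently transfected human liver HepG2 cells, 24 h after chemical dosing; bidirectional fitting against DMSO.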

Test [16] can be described thus: ATG_M_06_CIS: Attagene CIS-FACTORIAL HepG2 Assay for M06 Transcription Factor (Internal Marker) (AID 2282950). To be noted: HepG2 Attagene CIS-FACTORIAL M06 internal marker reporter; actives raise or lower the signal. Put shortly:
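Terse: HepG2, transient MRTU transfection (FuGene 6), 24 h dosing; total RNA, oligo(dT) RT, PCR, FAM label, HpaI cut, capillary electrophoresis; bidirectional fit vs DMSO baseline; background-control endpoint.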

The target of test [17] is Hypoxia-inducible factor 1-alpha (Homo sapiens) (UniProt Q16665). The test is described as follows: ATG_HIF1a_CIS: Attagene CIS-FACTORIAL HepG2 Assay for human Hypoxia Inducible Factor 1 (HIF1A) (AID 2282951). To be noted: HepG2 Attagene cis-factorial HIF1a reporter transcription; actives raise or lower the signal. Put shortly:
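Activity is fitted in both directions relative to DMSO. Reporter transcripts are read by RT-PCR, fluorescent primer extension and capillary electrophoresis after 24 h chemical treatment. The cells are HepG2 carrying transiently transfected cis-element-driven reporter units responding to endogenous factors.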

The target of test [18] is Hepatocyte nuclear factor 6 (Homo sapiens) (UniProt Q9UBC0). The test is described as follows: ATG_HNF6_CIS: Attagene CIS-FACTORIAL HepG2 Assay for human Hepatocyte Nuclear Factor 6 (HNF6) (AID 2282952). To be noted: HepG2 Attagene cis-factorial HNF6 reporter transcription; actives raise or lower the signal. Put shortly: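 Reporter mRNA induction or loss in HepG2 after 24 h exposure; transient cis-MRTU transfection; fragments quantified by capillary electrophoresis; bidirectional analysis, DMSO as negative control.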
Chain of Hepatocyte nuclear factor 6 (Homo sapiens) (Q9UBC0 whole entry, looked up, the tested form may be a part): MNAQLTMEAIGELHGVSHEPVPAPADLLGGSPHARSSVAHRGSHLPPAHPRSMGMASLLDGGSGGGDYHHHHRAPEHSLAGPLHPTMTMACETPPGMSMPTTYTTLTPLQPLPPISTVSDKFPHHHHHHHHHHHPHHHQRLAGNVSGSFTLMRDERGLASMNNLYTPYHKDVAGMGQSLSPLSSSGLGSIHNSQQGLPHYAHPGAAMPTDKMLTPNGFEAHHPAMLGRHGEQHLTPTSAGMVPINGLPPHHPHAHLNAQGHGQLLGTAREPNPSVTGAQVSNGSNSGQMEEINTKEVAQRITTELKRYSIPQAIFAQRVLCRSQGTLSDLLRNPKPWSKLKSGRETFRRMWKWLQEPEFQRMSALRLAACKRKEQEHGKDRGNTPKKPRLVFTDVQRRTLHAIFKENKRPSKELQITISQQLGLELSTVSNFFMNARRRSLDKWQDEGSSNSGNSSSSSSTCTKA

Test [19] addresses Heat shock factor protein 1 (Homo sapiens) (UniProt Q00613). Nature of the test: ATG_HSE_CIS: Attagene CIS-FACTORIAL HepG2 Assay for human Heat Shock Transcription Factor 1 (HSE) (AID 2282953). To be noted: HepG2 HSE cis-reporter, Attagene RNA transcription; actives raise or lower the signal. Put shortly:
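Read-out: fluorescence of reporter-specific RT-PCR fragments separated by capillary electrophoresis. HepG2 carrying transfected cis-element reporter units; 24 h dosing; activity fitted in both directions relative to DMSO baseline.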

Test [20] can be described thus: ATG_MRE_CIS: Attagene CIS-FACTORIAL HepG2 Assay for human Metal Responsive Element (MRE) (AID 2282954). To be noted: HepG2 MRE cis-reporter transcription, Attagene multiplex; actives raise or lower the signal. Put shortly:
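Step one: transfect HepG2 with cis-regulated reporter units. Step two: dose 24 h. Step three: isolate RNA, RT-PCR, 6-FAM label, HpaI digest, capillary electrophoresis. Fit bidirectionally to DMSO.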

Chain of Heat shock factor protein 1 (Homo sapiens) (Q00613 whole entry, looked up, the tested form may be a part): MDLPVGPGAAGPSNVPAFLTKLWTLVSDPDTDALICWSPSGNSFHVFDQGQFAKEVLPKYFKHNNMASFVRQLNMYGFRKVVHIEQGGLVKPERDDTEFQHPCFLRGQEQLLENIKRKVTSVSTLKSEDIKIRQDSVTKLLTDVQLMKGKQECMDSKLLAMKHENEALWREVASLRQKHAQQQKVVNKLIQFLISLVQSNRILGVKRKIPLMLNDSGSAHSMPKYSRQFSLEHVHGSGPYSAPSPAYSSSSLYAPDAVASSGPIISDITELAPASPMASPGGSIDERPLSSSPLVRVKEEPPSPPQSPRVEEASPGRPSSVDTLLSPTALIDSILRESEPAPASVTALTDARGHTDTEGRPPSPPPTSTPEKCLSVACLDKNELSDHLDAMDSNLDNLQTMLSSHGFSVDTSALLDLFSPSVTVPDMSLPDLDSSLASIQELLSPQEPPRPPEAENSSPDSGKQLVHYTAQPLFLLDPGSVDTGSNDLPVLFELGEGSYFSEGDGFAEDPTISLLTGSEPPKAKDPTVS
Chain of Bile acid receptor (Homo sapiens) (Q96RI1 whole entry, looked up): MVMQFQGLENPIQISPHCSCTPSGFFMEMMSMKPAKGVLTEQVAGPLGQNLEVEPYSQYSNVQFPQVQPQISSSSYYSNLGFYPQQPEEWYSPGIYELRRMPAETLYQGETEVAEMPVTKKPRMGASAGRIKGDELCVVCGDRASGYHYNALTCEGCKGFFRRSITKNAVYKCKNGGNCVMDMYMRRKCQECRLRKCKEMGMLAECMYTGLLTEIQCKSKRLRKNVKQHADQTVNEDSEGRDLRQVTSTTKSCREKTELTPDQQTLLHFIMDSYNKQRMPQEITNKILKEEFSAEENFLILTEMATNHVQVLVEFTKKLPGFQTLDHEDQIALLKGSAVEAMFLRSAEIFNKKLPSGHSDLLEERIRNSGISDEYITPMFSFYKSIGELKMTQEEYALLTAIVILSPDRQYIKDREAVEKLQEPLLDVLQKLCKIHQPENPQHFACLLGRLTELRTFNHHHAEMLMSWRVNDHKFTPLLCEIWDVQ
Chain of Transcription factor E2F1 (Homo sapiens) (Q01094 whole entry, looked up): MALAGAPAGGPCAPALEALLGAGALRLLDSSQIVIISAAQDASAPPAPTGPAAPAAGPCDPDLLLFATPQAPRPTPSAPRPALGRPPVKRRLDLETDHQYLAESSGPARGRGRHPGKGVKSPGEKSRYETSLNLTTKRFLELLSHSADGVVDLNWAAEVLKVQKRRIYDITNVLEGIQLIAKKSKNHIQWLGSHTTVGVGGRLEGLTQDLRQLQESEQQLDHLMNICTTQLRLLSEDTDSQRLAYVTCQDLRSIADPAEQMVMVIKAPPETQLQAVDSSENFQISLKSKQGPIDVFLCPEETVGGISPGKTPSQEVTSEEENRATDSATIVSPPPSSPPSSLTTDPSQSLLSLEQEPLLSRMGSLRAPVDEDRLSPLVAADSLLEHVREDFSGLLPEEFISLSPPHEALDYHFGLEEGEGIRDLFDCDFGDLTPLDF
Chain of Hepatocyte nuclear factor 3-beta (Homo sapiens) (Q9Y261 whole entry, looked up): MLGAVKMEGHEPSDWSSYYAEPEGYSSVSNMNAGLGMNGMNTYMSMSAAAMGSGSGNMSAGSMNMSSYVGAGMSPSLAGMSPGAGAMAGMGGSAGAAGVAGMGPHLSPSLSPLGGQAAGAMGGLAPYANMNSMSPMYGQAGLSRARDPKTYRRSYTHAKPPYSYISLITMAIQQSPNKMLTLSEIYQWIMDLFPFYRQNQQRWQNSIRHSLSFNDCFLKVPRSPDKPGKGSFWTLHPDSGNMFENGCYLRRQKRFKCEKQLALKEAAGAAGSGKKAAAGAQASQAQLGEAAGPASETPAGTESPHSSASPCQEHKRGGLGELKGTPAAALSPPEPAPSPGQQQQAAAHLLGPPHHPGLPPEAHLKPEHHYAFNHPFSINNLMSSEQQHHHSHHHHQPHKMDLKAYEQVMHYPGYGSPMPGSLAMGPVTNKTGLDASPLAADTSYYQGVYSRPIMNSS
Chain of Hypoxia-inducible factor 1-alpha (Homo sapiens) (Q16665 whole entry, looked up): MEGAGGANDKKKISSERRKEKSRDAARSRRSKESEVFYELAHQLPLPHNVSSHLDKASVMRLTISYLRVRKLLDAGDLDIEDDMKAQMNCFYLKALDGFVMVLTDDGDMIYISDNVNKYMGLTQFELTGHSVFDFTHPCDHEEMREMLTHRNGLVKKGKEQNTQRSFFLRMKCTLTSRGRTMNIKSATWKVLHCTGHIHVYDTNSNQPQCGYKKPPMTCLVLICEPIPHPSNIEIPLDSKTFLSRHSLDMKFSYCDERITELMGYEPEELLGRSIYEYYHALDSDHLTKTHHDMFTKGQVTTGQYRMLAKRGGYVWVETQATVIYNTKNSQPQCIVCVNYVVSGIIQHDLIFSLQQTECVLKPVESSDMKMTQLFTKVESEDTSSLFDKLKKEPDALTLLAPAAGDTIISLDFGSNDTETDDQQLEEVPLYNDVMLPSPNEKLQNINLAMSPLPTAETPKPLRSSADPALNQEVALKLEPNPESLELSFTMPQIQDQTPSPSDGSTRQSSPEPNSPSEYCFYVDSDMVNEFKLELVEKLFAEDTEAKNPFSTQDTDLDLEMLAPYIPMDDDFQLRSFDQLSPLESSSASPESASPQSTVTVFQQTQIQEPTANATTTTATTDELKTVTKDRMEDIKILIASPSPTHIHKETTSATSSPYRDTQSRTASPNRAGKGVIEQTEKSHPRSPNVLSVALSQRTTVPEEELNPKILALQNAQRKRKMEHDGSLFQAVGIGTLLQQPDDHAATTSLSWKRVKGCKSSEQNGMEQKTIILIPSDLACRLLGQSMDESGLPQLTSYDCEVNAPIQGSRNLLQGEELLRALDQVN

Broadly, the AC50 is the concentration giving half of the maximal activity seen. Regarding `COc1cc(S(=O)(=O)O)c(C)cc1N=Nc1c(O)ccc2cc(S(=O)(=O)O)ccc12`, the molecule was classed as inactive in test [1], in [2], in test [3], in [4], in test [5] and in test [6]. Moreover, the result in test [7], in [8], in test [9], in test [10], in test [11] and in test [12] was inactive. Also, the result in test [13], in [14], in test [15], in test [16], in test [18] and in test [19] was inactive. Besides, in [20], the call was inactive. In addition, the AC50 in [17] was 5.78 µM (active).
Regarding `Nc1ccc(S(=O)(=O)c2ccc(N)cc2)cc1`, the call in [1], in test [2], in test [3], in test [4], in [5] and in [7] was inactive. For the same molecule, the molecule was called inactive in test [8], in test [9], in [10], in [11], in test [12] and in [14]. Also, the molecule was called inactive in test [15], in test [16], in test [18], in test [19] and in test [20].
Regarding `Cc1cc(NC(=O)C(=O)O)cc(C)c1Oc1ccc(O)c2c1CCC2`, the result in test [1], in test [2], in test [3], in [4], in test [5] and in [7] was inactive. Besides, the molecule was called inactive in [8], in [9], in [10], in [11], in test [12] and in test [13]. The call in test [14], in test [15], in [16], in [17], in test [18] and in test [19] was inactive. In addition, the molecule was classed as inactive in test [20].
